This is one part of a sample in which hits are shown more often than they occur.
15-hLO-2 inh – qHTS Assay for Inhibitors of 15-hLO-2 (15-human lipoxygenase 2). Polyunsaturated fatty acid lipoxygenase ALOX15B (Homo sapiens), O15296. purified 15hLO-2, xylenol orange hydroperoxide absorbance. Potency, µM (series often up to 57.1 µM), hits mostly inhibitors. actives 0.56% (n = 110,000); further: nearly all actives have a fitted effect of over 60% in size
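Read-out: hydroperoxide product oxidises ferrous iron, measured as xylenol orange complex via the 573-to-405 nm absorbance ratio after 30 min. Reaction: 50 nM enzyme, 15 min compound preincubation, 45 uM arachidonic acid, 90 min RT, Hepes pH 7.5 with Triton X-100.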
12-hLO inh – qHTS Assay for Inhibitors of 12-hLO (12-human lipoxygenase); Polyunsaturated fatty acid lipoxygenase ALOX12 (Homo sapiens), P18054; purified 12-hLO, xylenol orange hydroperoxide absorbance; Potency, µM (titrated, usually from 57.1 µM), actives largely listed as inhibitors; actives 0.12% (n = 150,000); AID 1452, 2008; further: nearly all actives have a fitted effect of over 55% in size
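150 nM 12hLO, 25 mM Hepes pH 7.0 + 0.01% Triton X-100; cpd preinc 15 min RT; 40 uM arachidonic acid, 30 min RT; Fe-XO 30 min; A573/A405 ratio as read-out.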
Numbers stand for hits; – = inactive; ? = inconclusive; · = no result given; [ ] = dose if it differs, or a comment. The call rests on the fitted dose curve; in most records, active means well fitted curve in the direction sought with a large enough effect; inconclusive means small, poorly fitted or top-dose-only effect, or another doubt; inactive means no such curve, though single readings can be large; an effect the other way counts as inactive or inconclusive.

SMILES | 15-hLO-2 inh | 12-hLO inh
O=C(O)C(Cc1ccccc1)N1C(=O)/C(=C/c2cccc3ccccc23)SC1=S (stereo not given) | 20µM | –
CCOC(=O)Cc1csc(NC(=O)NC2(C(F)(F)F)Oc3cc(Cl)c(Cl)cc3O2)n1 | 10µM | ?
O=C(CSc1nnnn1-c1ccccc1)Nc1nsc(-c2ccc(Cl)cc2)n1 | –[2.29 µM] | –
O=C(NCCN1CCOCC1)c1ccc(-n2c(=O)c(=O)[nH]c3ccccc32)cc1 | · | –
CC(C)(C)NC(=S)Nc1ccc(Nc2ccccc2)cc1 | 16µM | ?
Cc1ccc(-c2c(C#N)c(N)nc3c2CCCCC3)cc1 | – | –
O=C(O)C(S)[C@@H](S)C(=O)O (stereo not given in full) | – | –
CCCCCCCCCCCCCCC[C@@H](O)[C@H](CO)NC(=O)CCCCCCC | · | –
CSC(N)=NCCC[C@@H](N)C(=O)O | – | –
CC(C)Nc1oc(-c2ccccc2)nc1-c1cccc2ccccc12 | · | –
CC/C=C\C/C=C\C/C=C\C/C=C\C/C=C\C/C=C\CCC(=O)O[C@H](COCCCCCCCCCCCCCCCC)COP(=O)([O-])OCC[N+](C)(C)C | · | –
C=CCOc1ccc(C2NC(=S)NC(C)=C2C(=O)c2ccccc2)cc1OC (stereo not given) | · | –
O=C1NC2(CCCCC2)NN1c1ccccc1 | ? | 4µM
N#C/C(=C/c1ccc(N2CCCCCC2)o1)c1ccc(Cl)cc1 | 7.9µM | ?
Nc1ncnc2c1ncn2[C@@H]1CCCO1 | – | –
